The source made the active and inactive calls. The call rests on the fitted dose curve; in most records, active means well fitted curve in the direction sought with a large enough effect; inactive means no such curve, though single readings can be large or run the other way.
target: Alpha-galactosidase A (Homo sapiens) (UniProt P06280); test: qHTS Assay for Inhibitors and Activators of N370S glucocerebrosidase as a Potential Chaperone Treatment of Gaucher Disease: Alpha-Galactosidase Counterscreen; settings: purified enzyme, 4-MU-alpha-Gal fluorescence, 20 min; series mostly up to 57.5 µM; activity change, negative = inhibition: at the top concentration
From the text: NIH Chemical Genomics Center [NCGC] NIH Molecular Libraries Probe Production Centers Network [MLPCN] MLPCN Grant: MH086442-01 Assay Submitter (PI): Wei Zheng Glucocerebrosidase (GC) catalyzes the hydrolysis of beta-glucocerebroside to glucose and ceramide in lysosomes. Mutations in the glucocerebrosidase gene result in Gaucher disease, an autosomal recessive lysosomal storage disorder. Many of the mutations encountered in patients with Gaucher disease are missense alterations that may cause misfolding, decreased stability and/or mistrafficking of this lysosomal protein. […] These inhibitors include iminosugar analogs and three non-iminosugar inhibitors identified from a previous HTS of 62,000 compounds with the wild type recombinant enzyme. However, the enhancement of enzyme activity by the chaperone action of an enzyme inhibitor must be balanced against the direct inhibition of the enzyme. An enzyme activator could also function as a chaperone by binding to the enzyme and helping to correct its misfolding and mistrafficking. While activators for GC have not yet been identified, they may have better therapeutic potential than inhibitors. Therefore the discovery and development of chemical activators may provide a new strategy for the chaperone therapy. To characterize compound selectivity, selected hits from the primary screen were screened against purified alpha-galactosidase, a related sugar hydrolase. Alpha-galactosidase is a homodimeric glycoprotein that hydrolyzes the terminal alpha-galactosyl moieties from glycolipids and glycoproteins.
NCGC Assay Protocol Summary: This is a fluorogenic enzyme assay with 4-Methylumbelliferyl alpha-D-galactopyranoside as the substrate and human […] as the enzyme preparation. Upon the hydrolysis of this fluorogenic substrate, the resulting product, […]. 4-Methyllumbelliferone, can be excited at 365 nm and emits at 440 nm. This fluorescence which can be detected by a standard fluorescence plate reader. Data were normalized to the controls for basal activity (without enzyme) and 100% activity (with enzyme). In the AC50 values were determined from concentration-response data modeled with the standard Hill equation. Assay buffer: 50 mM citric acid (titrated with potassium phosphate to pH 4.5), 0.005% Tween-20, pH 4.5. (pH 4.5 is an optimal condition for this enzyme assay) 1536-well assay protocol for the human alpha-galactosidase: (1) Add 2 ul/well of enzyme (12 nM final) (2) Add 23 nL compounds in DMSO solution. The final titration was 0.7 nM to 77 uM. (3) Add 1 ul of substrate ([…]) (4) Incubate at room temperature for 20 min. (5) Add 2 ul stop solution (1M NaOH and 1M Glycine mixture, pH 10) (6) Detect the assay plate in a ViewLux plate reader (PerkinElmer) with Ex=365 nm and Em=440nm. Keywords: MLSMR, MLPCN, NIH Roadmap, qHTS, NCGC, : Alpha-galactosidase, Fabry Disease, pharmacological chaperone, chaperone therapy

Alpha-galactosidase A (Homo sapiens), sequence (P06280 whole entry, looked up): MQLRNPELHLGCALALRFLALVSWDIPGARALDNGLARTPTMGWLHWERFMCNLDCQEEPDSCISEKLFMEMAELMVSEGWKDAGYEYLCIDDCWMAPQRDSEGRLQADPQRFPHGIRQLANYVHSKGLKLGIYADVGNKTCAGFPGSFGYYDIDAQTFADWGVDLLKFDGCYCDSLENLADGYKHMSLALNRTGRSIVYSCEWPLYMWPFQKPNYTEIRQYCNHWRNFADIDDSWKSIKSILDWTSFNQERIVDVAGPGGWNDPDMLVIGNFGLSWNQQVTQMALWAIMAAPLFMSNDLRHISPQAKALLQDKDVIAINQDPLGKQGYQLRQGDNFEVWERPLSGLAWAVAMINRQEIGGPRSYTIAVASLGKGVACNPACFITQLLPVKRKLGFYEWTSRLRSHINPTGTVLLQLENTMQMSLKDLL

**Q.** For `O=S(=O)(c1ccccc1Br)N1CCN(c2nc(-c3cccs3)nc3ccccc23)CC1`, which “activity change, negative = inhibition” value is on record?
**A.** -8.16% (inactive)

**Q.** For `O=[N+]([O-])c1cccc(S(=O)(=O)N2CCN(c3nc(-c4ccccc4)nc4ccccc34)CC2)c1`, which “activity change, negative = inhibition” value is on record?
**A.** -5.88% (inactive)

**Q.** `O=S(=O)(c1ccc2ccccc2c1)N1CCN(c2nc(-c3ccccc3)nc3ccccc23)CC1` was tested. Which “activity change, negative = inhibition” value did it give?
**A.** -6.14% (inactive)

**Q.** For `O=S(=O)(c1ccccc1)N1CCN(c2nc(-c3ccc(F)cc3)nc3cc(Cl)ccc23)CC1`, which “activity change, negative = inhibition” value is on record?
**A.** -1.96% (inactive)

**Q.** With `O=S(=O)(c1ccc2ccccc2c1)N1CCN(c2nc(-c3cccs3)nc3ccccc23)CC1` as the compound, how does the “activity change, negative = inhibition” value read?
**A.** -3.64% (inactive)

**Q.** Which “activity change, negative = inhibition” value does the source give for `CCOc1ccc(S(=O)(=O)N2CCN(c3nc(-c4ccccc4)nc4ccccc34)CC2)cc1OCC` here?
**A.** -8.78% (inactive)

**Q.** With `O=S(=O)(c1ccc(OC(F)(F)F)cc1)N1CCN(c2nc(-c3ccccc3)nc3ccccc23)CC1` as the compound, how does the “activity change, negative = inhibition” value read?
**A.** -4.05% (inactive)

**Q.** How did the “activity change, negative = inhibition” value turn out when `O=S(=O)(c1ccc2c(c1)OCCO2)N1CCN(c2nc(-c3ccccc3)nc3ccccc23)CC1` was run?
**A.** -12.6% (inactive)

**Q.** Which “activity change, negative = inhibition” value does the source give for `N#Cc1ccccc1S(=O)(=O)N1CCN(c2nc(-c3cccs3)nc3ccccc23)CC1` here?
**A.** -3.19% (inactive)

**Q.** How did the “activity change, negative = inhibition” value turn out when `COc1ccc(-c2nc(N3CCN(S(=O)(=O)c4ccc(F)cc4)CC3)c3ccccc3n2)cc1` was run?
**A.** -10.8% (inactive)

**Q.** Which “activity change, negative = inhibition” value does the source give for `O=[N+]([O-])c1ccc(S(=O)(=O)N2CCN(c3nc(-c4cccs4)nc4ccccc34)CC2)cc1` here?
**A.** -5.18% (inactive)

**Q.** How did the “activity change, negative = inhibition” value turn out when `O=S(=O)(c1ccccc1Br)N1CCN(c2nc(-c3ccccc3)nc3ccccc23)CC1` was run?
**A.** -29.7% (inactive)

**Q.** For `COc1ccc(S(=O)(=O)N2CCN(c3nc(-c4cccs4)nc4ccccc34)CC2)cc1OC`, which “activity change, negative = inhibition” value is on record?
**A.** -9.79% (inactive)

**Q.** For `COc1ccc(-c2nc(N3CCN(S(=O)(=O)c4ccc(C)cc4)CC3)c3ccccc3n2)cc1`, which “activity change, negative = inhibition” value is on record?
**A.** -1.79% (inactive)

**Q.** For `COc1ccc(S(=O)(=O)N2CCN(c3nc(-c4ccccc4)nc4ccccc34)CC2)cc1`, which “activity change, negative = inhibition” value is on record?
**A.** -3.17% (inactive)

**Q.** With `O=S(=O)(c1cccc(Cl)c1)N1CCN(c2nc(-c3ccccc3)nc3ccccc23)CC1` as the compound, how does the “activity change, negative = inhibition” value read?
**A.** -12.9% (inactive)

**Q.** For `COc1ccc(S(=O)(=O)N2CCN(c3nc(-c4cccs4)nc4ccccc34)CC2)cc1`, which “activity change, negative = inhibition” value is on record?
**A.** -17.2% (inactive)

**Q.** How did the “activity change, negative = inhibition” value turn out when `O=S(=O)(c1ccccc1Cl)N1CCN(c2nc(-c3cccs3)nc3ccccc23)CC1` was run?
**A.** -18.3% (inactive)

**Q.** For `O=S(=O)(c1cccc(C(F)(F)F)c1)N1CCN(c2nc(-c3ccccc3)nc3ccccc23)CC1`, which “activity change, negative = inhibition” value is on record?
**A.** -10.1% (inactive)

**Q.** With `O=[N+]([O-])c1cccc(S(=O)(=O)N2CCN(c3nc(-c4cccs4)nc4ccccc34)CC2)c1` as the compound, how does the “activity change, negative = inhibition” value read?
**A.** -1.82% (inactive)

**Q.** How did the “activity change, negative = inhibition” value turn out when `O=S(=O)(c1ccc(C(F)(F)F)cc1)N1CCN(c2nc(-c3ccccc3)nc3ccccc23)CC1` was run?
**A.** -13.6% (inactive)

**Q.** How did the “activity change, negative = inhibition” value turn out when `COc1ccc(-c2nc(N3CCN(S(=O)(=O)c4ccccc4)CC3)c3ccccc3n2)cc1` was run?
**A.** -8.9% (inactive)

**Q.** How did the “activity change, negative = inhibition” value turn out when `Cc1ccc(S(=O)(=O)N2CCN(c3nc(-c4ccc(F)cc4)nc4cc(Cl)ccc34)CC2)cc1` was run?
**A.** -11.1% (inactive)

**Q.** Which “activity change, negative = inhibition” value does the source give for `O=S(=O)(c1ccc2c(c1)CCC2)N1CCN(c2nc(-c3ccccc3)nc3ccccc23)CC1` here?
**A.** -8.4% (inactive)

**Q.** For `CC(C)(C)c1ccc(S(=O)(=O)N2CCN(c3nc(-c4ccccc4)nc4ccccc34)CC2)cc1`, which “activity change, negative = inhibition” value is on record?
**A.** -7.91% (inactive)

**Q.** `O=[N+]([O-])c1ccccc1S(=O)(=O)N1CCN(c2nc(-c3cccs3)nc3ccccc23)CC1` was tested. Which “activity change, negative = inhibition” value did it give?
**A.** -7.26% (inactive)

**Q.** Which “activity change, negative = inhibition” value does the source give for `O=S(=O)(c1ccc(F)cc1)N1CCN(c2nc(-c3cccs3)nc3cc(Cl)ccc23)CC1` here?
**A.** -15.3% (inactive)

**Q.** With `O=S(=O)(c1ccccc1C(F)(F)F)N1CCN(c2nc(-c3ccccc3)nc3ccccc23)CC1` as the compound, how does the “activity change, negative = inhibition” value read?
**A.** -8.09% (inactive)

**Q.** With `O=S(=O)(c1ccc2c(c1)OCCO2)N1CCN(c2nc(-c3cccs3)nc3ccccc23)CC1` as the compound, how does the “activity change, negative = inhibition” value read?
**A.** -4.11% (inactive)

**Q.** For `O=S(=O)(c1ccc(C(F)(F)F)cc1)N1CCN(c2nc(-c3cccs3)nc3ccccc23)CC1`, which “activity change, negative = inhibition” value is on record?
**A.** -9.68% (inactive)

Source: PubChem BioAssay AID2578 (National Center for Advancing Translational Sciences (NCATS), 2010)
